Results published in PubChem BioAssay AID2284369 (EPA ToxCast).
Inconclusive results are not listed. Active and inactive are the calls of the source. The calls were made as follows: active = hit-call score of the fitted dose curve at least 0.9, where 1 is the maximum; inconclusive = response in the unintended direction; inactive = score below 0.9.

system: frog Estrogen Receptor (ER1), gene 398734; experiment: ATG_frER1_EcoTox2: Attagene TRANS-FACTORIAL EcoTox-2 HepG2 Assay for frog Estrogen Receptor (ER1)
Method: ATG_EcoTox2 is a cell-based, multiplexed assay created by modifying the existing Attagene TRANS-FACTORIAL system to include a panel of nuclear receptors from some or all the following species: human (Homo sapiens), african clawed frog (Xenopus laevis), rainbow trout (Oncorhynchus mykiss), japanese medaka (Oryzias latipes), and zebrafish (Danio rerio). The ECOTOX2-FACTORIAL format uses HepG2, a human liver cell line, with measurements taken at 24 hours after chemical dosing in a 24-well plate. ATG_frER1_EcoTox2 is one of 29 assay components calculated in the ATG_EcoTox2 assay. It is designed to make measurements of mRNA induction, a form of inducible reporter, as detected with fluorescence intensity signals by Reverse transcription polymerase chain reaction (RT-PCR) and Capillary electrophoresis technology.The assay endpoint ATG_frER1_EcoTox2 was analyzed in the positive analysis fitting direction relative to DMSO as the negative control and baseline of activity. Using a type of inducible reporter, measures of mRNA for gain-of-signal activity can be used to understand the reporter gene at the transcription factor-level as they relate to the gene ER. Furthermore, this assay endpoint can be referred to as a primary readout, because this assay has produced multiple assay endpoints where this one serves a reporter gene function. To generalize the intended target to other relatable targets, this assay endpoint is annotated to the nuclear receptor intended target family, where the subfamily is steroidal.
Human liver HepG2 cells are transiently transfected with multiple reporter transcription units (MRTUs) in 6-well plates using FuGene 6 reagent (Roche; 3 ml FuGene/1 mg DNA). The MRTU constructs are regulated by a cis-regulating element (promoter). Each RTU expresses a GAL4-UAS that regulates the transcription of a nearby target reporter gene sequence. A major difference between the CIS and TRANS system is that in CIS activities of endogenous TFs are measured, whereas the TRANS assay evaluates changes in activities of exogenous, chimeric NR-Gal4 proteins. […] At the end of 24 hour incubation, total RNA was isolated using TriZol reagent (Invitrogen). The isolated RNA is then reverse-transcribed using oligo(dT) primer and Mo-MLV reverse transcriptase (Invitrogen) with DNAse I (Ambion) treatment for 30 min. The one-tenth of the produced cDNA was amplified by PCR using Taq DNA polymerase (Invitrogen) and two reporter sequence-specific primers. The PCR products were fluorescently labeled by primer extension with 6-arboxyfluorescein (6-FAM) 5'-labeled reporter sequence-specific primer (2 min at 95 C, 20 s at 68 C and 10 min at 72 C) and these products were digested with 5U of HpaI (New England Biolabs) for 2h at 37 C. The fragments were purified using Qiaquick PCR columns (Qiagen), analyzed on an ABI 3130xL genetic analyzer (Applied Biosystems) with peak positions identified by using a set of X-rhodamine (ROX)-labeled MapMarker1000 molecular weight standards (BioVentures). The raw capillary electrophoresis data was processed using Attagraph software (Attagene).

SMILES | outcome | AC50
C=C(c1ccc(C(=O)O)cc1)c1cc2c(cc1C)C(C)(C)CCC2(C)C | inactive | 
C[C@@H]1C[C@H]2[C@@H]3CCC4=CC(=O)C=C[C@]4(C)[C@@]3(F)[C@@H](O)C[C@]2(C)[C@@]1(O)C(=O)COP(=O)(O)O | inactive | 
CC(C)(Oc1ccc(CCNC(=O)c2ccc(Cl)cc2)cc1)C(=O)O | inactive | 
C[C@]12C=CC(=O)C=C1CC[C@@H]1[C@@H]2C(=O)C[C@@]2(C)[C@H]1CC[C@]2(O)C(=O)CO |  | 50 µM (active)
Cc1ccc(C)c(OCCCC(C)(C)C(=O)O)c1 | inactive | 
CN(CCOc1ccc(CC2SC(=O)NC2=O)cc1)c1ccccn1 (stereo not given) | inactive | 
Cc1c(C)c2c(c(C)c1O)CCC(C)(COc1ccc(CC3SC(=O)NC3=O)cc1)O2 (stereo not given) | inactive | 
Cc1cccc(Nc2cc(Cl)nc(SCC(=O)O)n2)c1C | inactive | 
CC(c1cc2ccccc2s1)N(O)C(N)=O (stereo not given) | inactive | 
CC(C)OC(=O)C(C)(C)Oc1ccc(C(=O)c2ccc(Cl)cc2)cc1 | inactive | 
